# In PubChem BioAssay (NCI):
# The panel holds about 83,000 compounds, 20% with a hit somewhere; the sample as a whole holds those more often.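 Results are percent growth after 48 hours of single-concentration exposure. 100 means growth as in untreated cells, lower positive values show inhibition; negative values down to -100 show cell death.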 Unmarked numbers belong to inactive results. Rule for the calls: active = growth percent below 10; inactive = the rest.
# Tested on: DU-145 prostate
# Experiment: NCI-60 one-dose screen, 48 h (100 = growth as untreated, 0 = no growth, -100 = all killed)
# Conditions: 10 µM
row,SMILES,growth [%]
1,CC(C)[N+]1(C)C2CC[C@@H]1CC(OC(=O)C(CO)c1ccccc1)C2 (stereo not given in full),117
2,Cc1c2c[n+](C(C)C)ccc2c(C)c2c1[nH]c1ccccc12,36.1
3,Cc1ccc(-n2c(C)nn3c(=O)c4c5c(sc4nc23)CN(C)CC5)cc1,99.8
4,CCCCCCCCCCCCCCCCCC[n+]1ccc2c(C)c3c(c(C)c2c1)c1cc(O)ccc1n3CC,40.4
5,Cc1c2cnccc2c(C)c2c1c1cc(O)ccc1n2C(C)C,12.1
6,COc1ccc(C(=O)CSc2nc(-c3cc(OC)ccc3OC)cc(-c3ccc(OC)cc3)c2C#N)cc1,108
7,CCn1c2ccc(O)cc2c2c(C)c3c[n+](C)ccc3c(C)c21,53.7
8,Cc1ccccc1N1C(=O)c2cc(S(N)(=O)=O)c(Cl)cc2NC1C (stereo not given),111
9,N#Cc1c(-c2ccc(Cl)cc2)cc(-c2cc(O)ccc2O)nc1N,21.7
10,CN1CCc2c(sc3nc4n(-c5ccc(Cl)cc5)c(=O)[nH]n4c(=O)c23)C1,103
11,Cn1c2ccccc2c2c3[nH][nH]c(=O)c3c3c4ccccc4[nH]c3c21,10.5
12,O=C1c2c(c3c4ccccc4n(CCCCCCN4CCOCC4)c3c3[nH]c4ccccc4c23)C(=O)N1O,109
13,Nc1ccccc1NC(=O)c1ccc(CCCC(=O)Nc2ccc(C3CC3N)cc2)cc1 (stereo not given),38.7
14,Nc1nc(-c2cccnc2)nc2c1sc(=S)n2-c1ccccc1,103
15,Nc1cc(-c2ccncc2)c[nH]c1=O,110
